In PubChem BioAssay (NCI):
This is part of a sample that, as a whole, favours compounds with a hit. Of some 79,000 tested, about 15% had one in any assay. Activity calls are given as the source filed them. No stated cut-off is given here; in the data, active means growth inhibition above about 70%; inactive means the rest.

Assays:
[1] = NCI Yeast Anticancer Drug Screen. Data for the rad50 strain (AID 155);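 further: 0% = growth of vehicle-only cultures of the same strain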; conditions: S. cerevisiae rad50 strain growth inhibition, active compounds read high
In short: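 Inhibition values express reduced yeast growth in compound-treated cultures relative to vehicle-treated controls.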

[2] = NCI Yeast Anticancer Drug Screen. Data for the mec2-1 strain (AID 157); conditions: S. cerevisiae mec2-1 strain, active compounds read high
In short: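 Vehicle-treated cultures served as reference for growth inhibition of compound-exposed mec2-1 yeast.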

[3] = NCI Yeast Anticancer Drug Screen. Data for the sgs1 mgt1 strain (AID 161);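 further: 0% = growth of cultures given vehicle only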; conditions: S. cerevisiae sgs1 mgt1 strain, active compounds read high
In short: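 Inhibition of yeast growth, normalised to vehicle-treated controls, is reported for a strain bearing genetic alterations in DNA damage repair.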

[4] = NCI Yeast Anticancer Drug Screen. Data for the cln2 rad14 strain (AID 165);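 further: 0% = growth equal to vehicle treated cultures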; conditions: S. cerevisiae cln2 rad14 strain, active compounds read high
In short: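 Each compound was tested on cln2 rad14 yeast. Inhibition of growth was calculated against vehicle-exposed controls.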

[5] = NCI Yeast Anticancer Drug Screen. Data for the bub3 strain (AID 167); conditions: S. cerevisiae bub3 mutant strain, active compounds read high
In short: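 Steps: expose the mutant yeast strain to compound; grow alongside vehicle-treated cultures; measure growth; express inhibition against the vehicle cultures.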

[6] = NCI Yeast Anticancer Drug Screen. Data for the mlh1 rad18 strain (AID 175); conditions: S. cerevisiae mlh1 rad18 strain growth inhibition, active compounds read high
In short: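 Vehicle-treated cultures served as the reference for growth inhibition in a yeast strain carrying DNA damage repair alterations exposed to each compound.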

[7] = at 5.0 µM (retest, dose inferred, filed as 0.5)
[8] = at 50.0 µM (retest, dose inferred, filed as 5.0)

Measured: growth inhibition

Oc1cccc2ccncc12
inactive: [1]; [7] 7% | [1]; [8] 9% | [1]; at 50.0 µM 29.3% | [2]; [7] -14% | [2]; [8] 14% | [2]; at 50.0 µM 20.4% | [3]; [7] 3% | [3]; [8] 16% | [3]; at 50.0 µM 22.1% | [4]; [7] 13% | [4]; [8] 29% | [4]; at 50.0 µM 9.05% | [5]; [7] 2% | [5]; [8] 14% | [5]; at 50.0 µM 21.1% | [6]; [7] 2% | [6]; [8] 43% | [6]; at 50.0 µM 58.4%

NC(Cc1ccc(O)cc1O)C(=O)O (configuration not stated)
active: [4]; at 50.0 µM 74.9%
inactive: [1]; [7] 0% | [1]; [8] 2% | [1]; at 50.0 µM 7.7% | [2]; [7] 0% | [2]; [8] -1% | [2]; at 50.0 µM 31% | [3]; [7] -1% | [3]; [8] -4% | [3]; at 50.0 µM -7% | [4]; [7] 2% | [4]; [8] -2% | [5]; [7] 5% | [5]; [8] -4% | [5]; at 50.0 µM 3.55% | [6]; [7] -1% | [6]; [8] -1% | [6]; at 50.0 µM 16.4%

O=C(Oc1ccccc1)C1CCCCC1C(=O)Oc1ccccc1 (configuration not stated)
inactive: [1]; [7] -16% | [1]; [8] -12% | [1]; at 50.0 µM 39.2% | [2]; [7] -19% | [2]; [8] 10% | [2]; at 50.0 µM 26.4% | [3]; [7] -3% | [3]; [8] 5% | [3]; at 50.0 µM 30.4% | [4]; [7] 10% | [4]; [8] 33% | [4]; at 50.0 µM -2.35% | [5]; [7] -9% | [5]; [8] -5% | [5]; at 50.0 µM -4.5% | [6]; [7] -11% | [6]; [8] -6% | [6]; at 50.0 µM 31.8%

C[n+]1c(-c2ccc(/C=N/Nc3n[nH]c(=S)n3/N=C/c3ccc(-c4cn5ccsc5[n+]4C)cc3)cc2)cn2ccsc21
inactive: [1]; [7] -14% | [2]; [7] -2% | [3]; [7] -4% | [4]; [7] -6% | [5]; [7] -29% | [6]; [7] -2%
active: [1]; [8] 97% | [1]; at 50.0 µM 97.9% | [2]; [8] 97% | [2]; at 50.0 µM 94.2% | [3]; [8] 96% | [3]; at 50.0 µM 95.3% | [4]; [8] 94% | [4]; at 50.0 µM 93.8% | [5]; [8] 98% | [5]; at 50.0 µM 96.5% | [6]; [8] 97% | [6]; at 50.0 µM 93.5%

COC(C(=O)C1=C2Oc3c4c(cc(O)c3C(=O)C2C2=C(CCCC2)C1=O)OC(C)(C)C=C4)C(C)CCC=C(C)C (configuration not stated)
inactive: [1]; [7] 6% | [2]; [7] -1% | [3]; [7] 3% | [4]; [7] -5% | [5]; [7] 4% | [6]; [7] 4%
active: [1]; [8] 90% | [1]; at 50.0 µM 74.2% | [2]; [8] 90% | [2]; at 50.0 µM 79% | [3]; [8] 90% | [3]; at 50.0 µM 78.5% | [4]; [8] 90% | [4]; at 50.0 µM 80.9% | [5]; [8] 92% | [5]; at 50.0 µM 78% | [6]; [8] 92% | [6]; at 50.0 µM 80.2%

COCCn1cc(F)c(=O)[nH]c1=O
inactive: [1]; [7] 15% | [1]; [8] 16% | [1]; at 50.0 µM -8.7% | [2]; [7] 0% | [2]; [8] 2% | [2]; at 50.0 µM -2.25% | [3]; [7] 3% | [3]; [8] 47% | [3]; at 50.0 µM 33.2% | [4]; [7] 6% | [4]; [8] 8% | [4]; at 50.0 µM 46.3% | [5]; [7] 8% | [5]; [8] 5% | [5]; at 50.0 µM -20.6% | [6]; [7] 9% | [6]; [8] 20% | [6]; at 50.0 µM -5.45%

O=C(NCCCCCN1CCC2(CCCCC2)CC1)C(c1ccccc1)C1CCCCC1 (configuration not stated)
active: [1]; [8] 99% | [1]; at 50.0 µM 99.6% | [2]; [8] 98% | [2]; at 50.0 µM 99.6% | [3]; [8] 97% | [3]; at 50.0 µM 99.7% | [4]; [8] 99% | [4]; at 50.0 µM 99.2% | [5]; [8] 100% | [5]; at 50.0 µM 99.6% | [6]; [8] 99% | [6]; at 50.0 µM 99.7%
inactive: [1]; [7] -1% | [2]; [7] -12% | [3]; [7] 0% | [4]; [7] 5% | [5]; [7] -15% | [6]; [7] 0%

ClC(Cl)(Cl)/C=C/c1cnc2ccccc2n1
active: [1]; [8] 99% | [2]; [8] 99% | [3]; [8] 99% | [4]; [8] 99% | [5]; [8] 99% | [5]; at 50.0 µM 85.7% | [6]; [8] 99%
inactive: [1]; [7] 2% | [1]; at 50.0 µM 15.6% | [2]; [7] 1% | [2]; at 50.0 µM 5.95% | [3]; [7] 1% | [3]; at 50.0 µM 49.3% | [4]; [7] -3% | [4]; at 50.0 µM -2% | [5]; [7] -3% | [6]; [7] 3% | [6]; at 50.0 µM 30.2%

C=CS(=O)(=O)c1ccc([N+](=O)[O-])cc1
inactive: [1]; [7] -29% | [2]; [7] -7% | [3]; [7] 21% | [4]; [7] -16% | [5]; [7] 20% | [6]; [7] 16%
active: [1]; [8] 98% | [1]; at 50.0 µM 99.7% | [2]; [8] 99% | [2]; at 50.0 µM 99.7% | [3]; [8] 98% | [3]; at 50.0 µM 99.5% | [4]; [8] 98% | [4]; at 50.0 µM 99.7% | [5]; [8] 98% | [5]; at 50.0 µM 99.3% | [6]; [8] 97% | [6]; at 50.0 µM 99.2%
